According to PubChem BioAssay AID1851 (National Center for Advancing Translational Sciences (NCATS), 2009):
Out of some 16,000 compounds screened, about 5,100 (32%) were called active. About 25% were inconclusive and are not listed. Calls come from the whole dose curve; as a rule, active = well fitted curve in the direction sought with a large enough effect; inconclusive = small, poorly fitted or top-dose-only effect, or effect the other way; inactive = no such curve, though single readings can be large or run the other way. This is one part of the list.

biological target: Cytochrome P450 3A4 (Homo sapiens) (UniProt P08684); test: Cytochrome panel assay with activity outcomes; settings: recombinant CYP, pro-luciferin dealkylation, luminescence, p450-cyp3a4; series mostly up to 57.1 µM
% is set by controls: 0 for no effect and ±100 for the full control effect.

Sequence of Cytochrome P450 3A4 (Homo sapiens) (P08684 whole entry, looked up): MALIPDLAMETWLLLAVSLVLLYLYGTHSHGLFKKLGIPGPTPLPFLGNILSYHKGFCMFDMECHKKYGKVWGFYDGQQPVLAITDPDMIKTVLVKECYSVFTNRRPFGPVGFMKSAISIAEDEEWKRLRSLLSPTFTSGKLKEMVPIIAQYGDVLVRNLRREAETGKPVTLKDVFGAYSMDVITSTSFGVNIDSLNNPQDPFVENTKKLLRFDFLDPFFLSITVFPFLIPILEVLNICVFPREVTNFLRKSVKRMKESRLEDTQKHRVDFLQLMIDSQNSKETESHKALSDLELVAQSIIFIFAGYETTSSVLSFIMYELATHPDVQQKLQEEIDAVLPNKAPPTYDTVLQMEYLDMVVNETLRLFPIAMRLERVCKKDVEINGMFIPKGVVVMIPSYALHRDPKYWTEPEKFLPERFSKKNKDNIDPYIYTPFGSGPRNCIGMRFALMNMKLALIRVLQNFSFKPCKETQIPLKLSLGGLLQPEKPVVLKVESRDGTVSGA

AC50, active:
COc1ccc(-n2c(=O)c(-c3ccc(Cl)cc3)nc3cncnc32)cc1 15.8 µM
c1ccc2c(Nc3ccncc3)nc(-c3ccoc3)nc2c1 1.26 µM
O=C(NCC1CCCO1)C1c2ccccc2C(=O)N1Cc1ccc2c(c1)OCO2 (configuration not stated) 1.41 µM
CCCC[C@@H]1C[C@H]1C(NC(=O)c1cccs1)c1ccc(Cl)cc1 (some centres not stated) 5.01 µM
Cc1nc2c(n1C1CCCCC1)C(=O)c1ccccc1C2=O 14.1 µM
Cc1c(Cl)c([N+](=O)[O-])nn1Cc1ccc(C(=O)N/N=C\c2cc(Cl)ccc2O)o1 2.24 µM
O=c1ccc(NS(=O)(=O)c2ccccc2)cn1Cc1ccc(Cl)c(Cl)c1 6.31 µM
COc1ccc(CNc2ccnc(-c3ccc(C(=O)N(C)C)cc3)n2)c(OC)c1 3.98 µM
COC(=O)c1[nH]c2cc(OC)ccc2c1NC(=O)c1ccc2c(c1)OCO2 7.94 µM
O=C(CSCc1ccccc1)Nc1cccc(C(=O)Nc2ccccc2C(=O)O)c1 14.1 µM
COc1cccc(-c2ccc3ncnc(NCc4cccnc4)c3c2)c1 1 µM
CC(=O)NC1C(OCCOc2ccc(Cl)cc2Cl)OC(COC(C)=O)C(OC(C)=O)C1OC(C)=O (configuration not stated) 14.1 µM
O/N=C/c1ccccc1OCc1ccc(Cl)cc1 12.6 µM
N#Cc1cccc(-c2nccc(NCc3cccnc3)n2)c1 0.794 µM
CCN1CCc2nc(NC(=O)c3ccc4c(c3)OCCO4)sc2C1 14.1 µM
Cc1onc(-c2c(Cl)cccc2Cl)c1C(=O)N1CCc2ccccc2C1 3.98 µM
Cc1noc(C)c1-c1nc(NCCN2CCOCC2)c2ccccc2n1 12.6 µM
CCNC(=O)CC1C(=O)N(c2ccc(F)cc2)C(=O)N1CCc1ccc(OC)cc1 (configuration not stated) 7.08 µM
Cc1ccc(Cn2nnc3c(=O)[nH]c(C4CCCN(C(=O)Nc5ccc(F)cc5F)C4)nc32)cc1 (configuration not stated) 7.08 µM
CC[C@]1(O)C[C@H]2CN(CCc3c([nH]c4ccccc34)[C@](C(=O)OC)(c3cc4c(cc3OC)N(C=O)[C@H]3[C@@](O)(C(=O)OC)[C@H](OC(C)=O)[C@@]5(CC)C=CCN6CC[C@]43[C@H]65)C2)C1 3.98 µM
Cc1ccc(-n2nnnc2SCC(=O)NNC(=O)c2ccco2)c(C)c1 22.4 µM
O=C(c1cc2sccc2n1Cc1ccccc1)N1CCN(c2nc3ccccc3s2)CC1 0.631 µM
COCCn1c(=O)c(-c2cccc(C#N)c2)nc2cnc(N3CCNCC3)nc21 20 µM

AC50, inactive:
O=C(NCCO)c1cc2c(s1)CCC2
CCC(C)NS(=O)(=O)c1ccc(OCC(=O)NCC2CCCO2)cc1 (configuration not stated)
Cc1oc(-c2cccc(Cl)c2)[n+]([O-])c1C
CCCCNC(=O)NS(=O)(=O)c1ccc(C(=O)OC(C)C)o1
NC1(C(=O)O)C[C@H](C(=O)O)[C@H](C(=O)O)C1 (some centres not stated)
COCC(C)NCc1cccc(C)c1 (configuration not stated)
Cc1cccc(NC(=S)N2CCC(N(C)CC3CCCO3)CC2)c1C (configuration not stated)
CN(C)C(=O)c1ccc(-c2ccc3ncnc(NC4CCNCC4)c3c2)cc1
CC(C)NC[C@@H](O)COc1cccc2ccccc12
Cc1cccc(NC(=O)c2ccc([N+](=O)[O-])o2)n1
CS(=O)(=O)N1CCC2(CCN(c3ccccc3)CC2)CC1
CC1CCOC2(O1)C(=O)N(CN1CCN(c3ccccc3F)CC1)c1ccccc12 (configuration not stated)
O=C1NC(O)=NC1(c1ccccc1)c1ccccc1
COc1ccc(OC)c(N(CC(=O)N2CCc3ccccc3C2)S(C)(=O)=O)c1
COc1ncc2nc(C)c(=O)n(CCC#N)c2n1
Cc1ccc(C(=O)c2ccc(CC(=O)O)n2C)cc1
O=c1nc(N2CCCCCC2)nc(N2CCCCCC2)[nH]1
N[C@@H](CSS(=O)(=O)O)C(=O)O
CC(C)(C)NC[C@H](O)COc1cccc2c1CCC(=O)N2
COc1ccc2nc3oc(C(=O)NCc4cccs4)cc3cc2c1
CN1CCN(c2ncc3nc(-c4cc(F)cc(F)c4)c(=O)n(C)c3n2)CC1
O=C(Nc1ccc(N=Nc2ccccc2)cc1)c1ccc(Cl)cc1Cl
NCCCNCCCCNCCCN

activity, negative = inhibition, inactive:
O=C(O)c1ccc(CNCc2ccccc2)cc1 -2.73% [at 11.4 µM]
Cc1ccc2nc(SCC(=O)NCc3cccs3)c(C#N)cc2c1 -9.74% [at 2.29 µM]
O=C(O)c1ccc(C(=O)Nc2cccc3ccccc23)c(C(=O)O)c1 -18.5% [at 11.4 µM]
CC1=NN(c2ccc(S(=O)(=O)O)cc2)C(=O)/C1=C\c1ccc(Cl)cc1 2.74% [at 11.4 µM]
COc1ccc(S(=O)(=O)Nc2ccc(S(=O)(=O)N3CCCCC3)cc2)cc1C -19.1% [at 2.29 µM]
Cc1cccc(NC(=O)C2(c3ccc([N+](=O)[O-])cc3)CCCC2)c1 -2.71% [at 2.29 µM]
Cc1ccc(SCc2[nH]nc3c2C(C(C)C)C(C#N)=C(N)O3)cc1 (configuration not stated) -16.4% [at 2.29 µM]
Cc1sc(NC(=O)c2ccco2)c(C(c2cccnc2)N2CCN(C)CC2)c1C (configuration not stated) -28.9% [at 2.29 µM]
CCN1C(=O)[C@H]2[C@H]3[C@H](O)[C@H](O)C/C(=N/O[C@@H]4O[C@@H](COC(C)=O)[C@@H](OC(C)=O)[C@@H](OC(C)=O)[C@H]4OC(C)=O)[C@@H]3CC[C@@H]2C1=O -19.3% [at 11.4 µM]
O=C(NC(=S)NNC(=O)c1cccs1)c1ccco1 -0.791% [at 2.29 µM]
COc1cc(NC(=O)COC(=O)c2nc3nc(C)cc(C)n3n2)cc(OC)c1 20% [at 2.29 µM]
O=C1c2ccccc2C(=O)N1C[C@]1(C(=O)O)NCCS1(=O)=O 8.42% [at 11.4 µM]
CCCCc1cc2ccccc2c(OCCN(C)C)n1 -17.9% [at 25.6 µM]
O=C(O)c1ccc([N+](=O)[O-])c(P(=O)(O)O)c1 -2.76% [at 11.4 µM]
O=C(N/N=C\c1ccc2c(c1)CCC2)c1ccccc1O -19.2% [at 11.4 µM]
O=C1NCN(c2ccccc2)C12CCN(CCCC(c1ccc(F)cc1)c1ccc(F)cc1)CC2 -9.23% [at 25.6 µM]
